# In PubChem BioAssay AID1220 (Sanford-Burnham Center for Chemical Genomics, 2008):
# Hit rate of the full screen: of about 190,000 compounds, about 1,300 (0.68%) were called active. No stated cut-off is given here; in the data, active means inhibition above about 50%; inactive means the rest. What follows is part of a selection rich in actives, with near analogues and random picks from the rest.
# Biological target: Mannose-6-phosphate isomerase (Homo sapiens) (UniProt P34949)
# Assay: human PMI inhibitors, high substrate, primary screen, biochemical, fluorescence intensity, high mannose 6-phosphate (AID 1220)
# Conditions: recombinant PMI enzyme, coupled fluorescence intensity; at 20 µM; active compounds read high
# Sequence of Mannose-6-phosphate isomerase (Homo sapiens) (P34949 whole entry, looked up): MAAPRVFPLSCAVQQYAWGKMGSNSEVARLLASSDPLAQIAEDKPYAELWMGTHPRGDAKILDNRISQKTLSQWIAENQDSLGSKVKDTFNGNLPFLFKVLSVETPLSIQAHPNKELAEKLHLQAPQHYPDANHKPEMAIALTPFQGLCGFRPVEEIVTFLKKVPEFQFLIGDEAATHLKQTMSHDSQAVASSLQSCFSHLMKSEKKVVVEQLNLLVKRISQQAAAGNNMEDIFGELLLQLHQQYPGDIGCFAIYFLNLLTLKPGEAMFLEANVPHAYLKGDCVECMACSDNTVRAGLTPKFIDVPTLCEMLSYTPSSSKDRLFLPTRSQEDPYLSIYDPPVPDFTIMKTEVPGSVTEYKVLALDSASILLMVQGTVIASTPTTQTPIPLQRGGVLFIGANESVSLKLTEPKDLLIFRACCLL
row,Compound,inhibition
1,COc1ccc(-n2c(C)c3c(OC)cccc(=O)c3c2C)cc1,46.4% (inactive)
2,O=c1cc(CO)oc(C(Nc2cccc([N+](=O)[O-])c2)c2ccccn2)c1O (stereo not drawn),28.5% (inactive)
3,O=C(Nc1ccccc1Br)c1c(F)cccc1Cl,-8.7% (inactive)
4,CCOc1cc(NC(=S)Nc2cccc(C)c2)c(OCC)cc1NC(=O)CC(C)C,17.5% (inactive)
5,Oc1ccc(Cl)cc1N=Cc1sc2ccccc2c1Cl,55.5% (active)
6,COc1ccc(NC2CC(=O)N(C(C)C)C2=O)cc1 (stereo not drawn),8.8% (inactive)
7,COc1ccc(NS(=O)(=O)c2cc(NC(=O)Cn3cnc4c3c(=O)n(C)c(=O)n4C)ccc2C)cc1,8.9% (inactive)
8,Cc1ccc(S(=O)(=O)N2CCN(Cc3nc4ccccc4[nH]3)CC2)cc1C,-2.8% (inactive)
9,CCOC(=O)N1CCN(C(=O)C2CCN(Cc3nc(-c4ccccc4C)oc3C)CC2)CC1,-4.9% (inactive)
10,CC[n+]1c(/C=C/N(C)c2ccccc2)oc2ccccc21,36.4% (inactive)
11,O=C(Nc1cccc2nsnc12)c1ccc(-c2ccc(Br)cc2)o1,50.3% (active)
12,Cc1ccc(Cl)cc1NC1=C/C(=N\S(=O)(=O)c2cccs2)c2ccccc2C1=O,16.4% (inactive)
13,O=C(Cn1cnc2ccccc2c1=O)Nc1ccc2c(c1)OCO2,1% (inactive)
14,Cc1ccc(S(=O)(=O)CC2CSc3nc4ccccc4n32)cc1 (stereo not drawn),9.4% (inactive)
15,O=C(NCc1ccccn1)c1cccs1,4.7% (inactive)
16,CCC(NC(C)C)C(O)c1ccc(O)c(O)c1 (stereo not drawn),61.2% (active)
17,O=C(Nc1cccc(NC(=O)C2CCCO2)c1)c1ccco1 (stereo not drawn),13.7% (inactive)
18,C=C(C)C1Cc2c(C)nn(-c3ccccn3)c2C1 (stereo not drawn),-10.9% (inactive)
19,COc1ccc(CCn2c(N)c(C(=O)NCc3ccco3)c3nc4ccccc4nc32)cc1,48.2% (inactive)
20,CCN(CC)c1ccc(N=Cc2ccc([N+](=O)[O-])o2)cc1,59.7% (active)
21,CCN(CC)S(=O)(=O)c1ccc(C(=O)OCn2c(SC)nnc(C)c2=O)cc1,12.1% (inactive)
22,CCC(=O)c1ccc(N2CCN(C(=O)c3cccc(F)c3)CC2)c(F)c1,7.7% (inactive)
23,C#CCOCCOCCOCCNc1nc(N2CCN(C(=O)[C@H](C)n3cc(CCCN=C(N)N)nn3)CC2)nc(N2CCN(C(=O)[C@H](Cc3ccc(O)cc3)n3cc(CCO)nn3)CC2)n1,-38% (inactive)
24,COC(=O)c1ccc(N2CCOCC2)c(F)c1,-3.2% (inactive)

row,Compound,inhibition
1,O=C(OCCOCCN=C1NS(=O)(=O)c2ccccc21)C1CC(=O)N(c2ccccc2)C1 (stereo not drawn),-2.6% (inactive)
2,O=C(NC1CCCCC1)Oc1cccc2ccccc12,61.4% (active)
3,COC(=O)C/C=C/[C@@H](C)[C@@H](/C=N/OCC[C@@H]1C=C[C@H](OC(C)=O)[C@@H](COC(C)=O)O1)NS(=O)(=O)c1ccc(C)cc1,-6.1% (inactive)
4,CCCn1cc(S(=O)(=O)CC(=O)Nc2ccc(OCC)cc2)c2ccccc21,17.3% (inactive)
5,c1cncc(-c2nn[nH]n2)c1,-12.1% (inactive)
6,O=C(OCC(=O)N1CCN(C(=O)c2ccco2)CC1)c1cc(-c2cccc(Br)c2)nc2ccccc12,9.6% (inactive)
7,CSc1nsc(/C=C/Nc2ccc(O)cc2C)c1C#N,65.8% (active)
8,O=C1CN(C(=O)c2cccs2)c2ccccc2N1,3.1% (inactive)
9,Cc1cc(N2CCN(C)CC2)nc2ccc(NC(=S)NCCN3CCc4ccccc4C3)cc12,-3.7% (inactive)
10,Cc1cc(Br)ccc1-n1[nH]c(C)c(C=Nc2cccc3nsnc23)c1=O,70.9% (active)
11,COc1ccccc1NC(=O)NCC(=O)Nc1c(C)cccc1C,-13.9% (inactive)
12,CCc1oc(C(=O)O)cc1CN(CC)CC,10.9% (inactive)
13,COc1ccc(C(=O)N2CCN(Cc3cc(OC)c(O)c(OC)c3)CC2)cc1OC,61.1% (active)
14,O=C(c1cncc(Br)c1)N1CCN(c2ccc(N3CCOCC3)nn2)CC1,4.8% (inactive)
15,CC1CCCCN1C(=O)CSc1nnc(-c2c[nH]c3ccccc23)o1 (stereo not drawn),-3.8% (inactive)
16,Cc1ccc(C2C(C#N)=C(N)Oc3cc4c(cc32)OCO4)cc1 (stereo not drawn),0.5% (inactive)
17,COC(=O)c1ccc(NC(=O)C(=O)c2cccn2C)cc1,52.2% (active)
18,O=C(Nc1cccc(S(=O)(=O)Nc2ccccc2F)c1)c1ccc2ccccc2n1,44.1% (inactive)
19,COc1ccccc1-n1c(=S)[nH]c2c(sc(=S)n2-c2ccccc2)c1=O,-3.7% (inactive)
20,O=C(Nc1ccc(Cl)cc1)N(Cc1nnc2n1CCCCC2)c1ccccc1,-8.1% (inactive)
21,CCCCNC(=S)Nc1ccccc1F,59% (active)
22,COC(=O)c1c(N)n(-c2ccc(N3CCOCC3)cc2)c2nc3ccccc3nc12,20% (inactive)
23,COc1ccc(OC)c(N=C2C(=O)Nc3ccccc32)c1,5.1% (inactive)
24,CN(C)C(=O)c1ccc2c(c1[N+](=O)[O-])C(=O)c1ccccc1C2=O,-16.2% (inactive)
